Compound activity as filed in PubChem.
PME-1 primary = PME-1 (human) inhibition | Q9Y570 | recombinant PME-1, FP-Rh probe fluorescence polarization | inhibition, % at 5.9 µM | 0.53% of 320,000 active | AID 2130;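 active = inhibition above the campaign mean of all compounds plus 3 SD, cut at about 26% in these data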;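 note: competitive labeling of PME-1 active site by serine hydrolase directed probe; 0% = PME-1 with DMSO and 100% = wells lacking PME-1 enzyme; inhibitors block probe labeling so polarization falls and inhibition rises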
Fam108B inh = blocks mouse Fam108B hydrolase in RBBP9 counter-screen | recombinant Fam108B, FP-Rh probe fluorescence polarization | inhibition, % at 9.51 µM | 0.33% of 300,000 active | AID 1947;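 active = inhibition above the screen mean inhibition plus 3 SD, computed separately per campaign, cut at about 18% in these data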;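 note: inhibitors lower polarization as less probe binds the enzyme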
GSTO1 counter = counter-screen for RBBP9 inhibitors: inhibitors of human GSTO1 | recombinant GSTO1, activity-based probe fluorescence polarization | inhibition, % at 5.96 µM | 1.1% of 300,000 active;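 active = inhibition above the campaign mean inhibition plus 3 SD, cut at about 35% in these data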;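 note: 0% = GSTO1-1 with DMSO and 100% = wells lacking GSTO1-1 enzyme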
PAD4 FP inh = blocks human protein arginine deiminase 4; Q9UM07; inhibition, % at 6.36 µM; 0.41% of 330,000 active; AID 485272; recombinant PAD4, RCA probe fluorescence polarization;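 active = percent inhibition above a cutoff equal to the mean of all tested compounds plus 3 SD, cut at about 15% in these data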;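 note: 0% = PAD4 with RCA probe and DMSO and 100% = probe without PAD4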
Target sequence (Q9UM07 whole entry, looked up): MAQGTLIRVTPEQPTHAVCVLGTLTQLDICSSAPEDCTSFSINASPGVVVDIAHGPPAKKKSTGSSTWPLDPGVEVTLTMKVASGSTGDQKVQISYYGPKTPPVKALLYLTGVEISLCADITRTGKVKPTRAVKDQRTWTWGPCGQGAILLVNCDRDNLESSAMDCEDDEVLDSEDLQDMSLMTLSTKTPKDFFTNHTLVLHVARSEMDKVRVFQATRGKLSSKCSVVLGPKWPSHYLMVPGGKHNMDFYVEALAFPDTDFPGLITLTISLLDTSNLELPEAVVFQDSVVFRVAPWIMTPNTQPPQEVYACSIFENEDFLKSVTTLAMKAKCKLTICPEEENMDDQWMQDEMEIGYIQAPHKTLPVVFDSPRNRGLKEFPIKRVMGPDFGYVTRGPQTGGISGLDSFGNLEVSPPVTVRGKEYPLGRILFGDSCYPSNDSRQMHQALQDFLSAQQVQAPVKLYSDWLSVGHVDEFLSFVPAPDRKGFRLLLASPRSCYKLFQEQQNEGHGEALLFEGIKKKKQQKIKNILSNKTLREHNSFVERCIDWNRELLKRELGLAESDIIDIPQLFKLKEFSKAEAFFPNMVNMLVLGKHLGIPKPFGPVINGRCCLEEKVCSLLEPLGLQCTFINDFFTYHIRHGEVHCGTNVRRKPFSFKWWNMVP
pPAFAH FP inh = pPAFAH (human) enzyme inhibition; 1.5% of 330,000 active; recombinant pPAFAH, FP-rhodamine probe fluorescence polarization; AID 463082; inhibition, % at 3.39 µM;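 active = inhibition above the mean inhibition across the screen plus 3 SD, cut at about 25% in these data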;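 note: inhibitors block binding of the rhodamine activity-based probe so polarization drops; 0% = enzyme with DMSO and 100% = wells lacking pPAFAH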
Numbers without * were called inactive; nt = no result given. In the library only some 2.3% were active in any assay of this set; here they are far more common.

SMILES	PME-1 primary	Fam108B inh	GSTO1 counter	PAD4 FP inh	pPAFAH FP inh
COCc1cc(=O)n2[nH]c(C)cc2n1	-4	-4	3	1	3
O=C1CC(=O)N(CCc2ccccc2)C(=O)N1CCc1ccccc1	-8	0	10	-16	18
O=C1c2ccccc2C(=O)N1c1cccc(-c2csc(Nc3ccc4c(c3)OCO4)n2)c1	20	21*	62*	-1	15
Cc1ccc(NS(=O)(=O)c2ccc(C(=O)NC3CCN(Cc4ccccc4)CC3)cc2)cc1	nt	nt	nt	1	26*
CC(C)(C)OC(=O)NCCCC1=CC2=CC(=O)C(C)(OC(=O)C3CCCC3)C(=O)C2=CO1 (centres undefined)	9	1	13	26*	41*
O=C(O)c1ccc(-c2sc(Nc3ccccc3)n[n+]2-c2ccc(F)cc2)cc1	5	-2	1	0	3
NS(=O)(=O)c1cccc(NC(=O)COC(=O)CSCc2ccccc2)c1	nt	nt	nt	0	28*
O=S(=O)(Nc1ccc(-c2ccc3nncn3n2)cc1)c1cccc(F)c1	0	-1	0	-4	6
Cc1ccc(CSCCNS(=O)(=O)c2ccccc2)cc1	2	-3	8	1	13
COC(=O)CCC(=O)OC1(C)C(=O)C2=CN(c3ccc(OC)cc3)C(c3ccc(OC)cc3)=CC2=C(Br)C1=O (centres undefined)	8	5	36*	-28	22
COc1ccc2oc(=O)c(C(=O)N3CCN(C(=O)c4ccco4)CC3)cc2c1	0	-1	-2	-6	1
CCCCC(=O)NC(c1ccc(N(C)C)cc1)c1ccc2cccnc2c1O (centres undefined)	-3	4	4	1	26*
CSc1ccccc1N=Cc1nc(-c2ccccc2)oc1O	23	-3	-4	1	14
O=C(O)Cc1sc(N/N=C\c2ccncc2)nc1-c1ccccc1	0	1	0	-4	25*
Cc1c(Cc2ccccc2)c(=O)oc2c(C)c(OCC(=O)N[C@@H](Cc3ccccc3)C(=O)O)ccc12	9	-1	-7	-1	33*
Cc1ccc(NS(=O)(=O)c2ccc(C(=O)NCc3ccccn3)cc2)cc1	0	-2	8	-2	31*
O=C(N/N=C/c1sc(N2CCOCC2)nc1-c1ccccc1)c1ccccc1Cl	0	5	4	-2	2
CCCOc1cc(NCc2ccccc2)c2ncn(C(C)C)c2c1	13	nt	nt	-7	25*
COc1ccc(NS(=O)(=O)c2cccc(C(=O)NCC(c3cccs3)N3CCOCC3)c2)cc1 (centres undefined)	nt	nt	nt	0	24
CN(C)C1CCN(Cc2cc(COCc3ccccc3)c3cccnc3c2O)C1 (centres undefined)	nt	nt	nt	-8	25*
COc1cccc(C(=O)N(Cc2ccco2)Cc2cc3cccc(C)c3[nH]c2=O)c1	-1	2	0	-2	25*
N#CC1=C(N)OC2=C(CN(Cc3ccccc3)C/C2=C\c2cccnc2)C1c1cccnc1 (centres undefined)	4	7	-6	2	2
Cc1ccc(C2CC(=O)NC(SCc3ccccc3)=C2C#N)cc1 (centres undefined)	-6	-1	-5	-2	30*
O=C(N/N=C/c1ccncc1)c1cc([N+](=O)[O-])cc([N+](=O)[O-])c1O	5	16	10	0	32*
Cc1ccc(C2OC34CCCCCC3C(C#N)(C(=N)O4)C2(C#N)C#N)cc1 (centres undefined)	1	3	-3	2	1
SMILES	PME-1 primary	Fam108B inh	GSTO1 counter	PAD4 FP inh	pPAFAH FP inh
Cc1ccc(S(=O)(=O)Nc2cccc(S(=O)(=O)Nc3ccccc3C(=O)O)c2)c(C)c1	nt	nt	nt	1	4
Cc1nn(-c2ccccc2)c2ncc(C(=O)c3cc(Cl)ccc3O)cc12	29*	-9	-2	-3	-3
Cc1ccc(C(=O)Sc2cccccc2=O)cc1	1	1	37*	1	16
COC(=O)CCCC1=CC2=CC(=O)C(C)(OC(=O)CCc3ccccc3)C(=O)C2=CO1 (centres undefined)	4	-6	14	6	25
CCC1Oc2ccccc2N(CC(=O)NCc2cccs2)C1=O (centres undefined)	5	-3	37*	1	0
CCOc1ccc(NS(=O)(=O)c2ccc(C(=O)NCCCN3CCOCC3)cc2)cc1	5	1	26	0	31*
Cc1ccc(S(=O)(=O)N2CCN(C(=O)Cn3cnc4c3c(=O)n(C)c(=O)n4C)CC2)cc1C	42*	nt	nt	-2	1
CC(C)(C)OC(=O)N1CCC(CC2CC(c3cccc(Br)c3)=NO2)(C(=O)NCC2CCCCC2)CC1 (centres undefined)	-11	-6	-9	0	8
Cc1cc(-c2nc3cccnc3s2)ccc1NS(=O)(=O)c1cccs1	4	0	7	0	33*
Cc1cccc2c(N=NC(=O)c3ccc(NS(=O)(=O)c4cccs4)cc3)c(O)[nH]c12	16	nt	nt	-2	28*
CC(C)(C)c1ccc(C(=O)N2CCNCC2)cc1	-9	-2	-1	-2	27*
O=C(Nc1ccccc1[N+](=O)[O-])c1cccnc1Cl	0	-6	-5	-2	3
COc1cc(/C=N/NC(=S)Nc2cccc(S(=O)(=O)N(C)C)c2)ccc1O	39*	5	5	-5	8
Cc1ccc(/C=C/C2=Cc3c(sc(NC(=O)CSc4n[nH]c(N)n4)c3C#N)C(C)(C)C2)o1	-24	-24	4	-1	58*
Cc1cc2oc(C(=O)N3CCN(Cc4ccccc4)CC3)c(C)c2cc1C	-9	0	-1	0	26*
O=C(c1ccc2c(c1)OCO2)N1CCCC(c2ccccc2)C1 (centres undefined)	33*	4	6	-1	4
Cc1ccc(-c2csc(N3N=C(c4ccccc4)/C(=C\c4ccc(N(C)C)cc4)C3=O)n2)cc1	3	6	3	-9	28*
CC(=O)C1=C(C)NC(SCC(=O)c2ccc(Cl)cc2Cl)=C(C#N)C1c1ccco1 (centres undefined)	-10	-1	-1	-20	28*
Cc1ccc(NC(=O)Cc2ccccc2F)cc1S(=O)(=O)N1CCCCCC1	-2	nt	nt	-5	2
O=C(N/N=C/c1ccc([N+](=O)[O-])o1)c1cn(-c2ccccc2)nc1-c1ccccc1	-5	0	-8	-7	27*
N#C/C(=N\Nc1ccc(Cl)cc1)C(=O)c1ccsc1	-4	-3	-10	-7	33*
Cc1ccc(S(=O)(=O)NCCCNS(=O)(=O)c2ccccc2[N+](=O)[O-])cc1	1	-2	27	0	5
O=C(COc1ccc(S(=O)(=O)Nc2ccccc2)cc1)NCc1ccncc1	-2	-2	-4	-5	27*
Cc1cc(O)c(C(=O)/C=C/c2ccc(Cl)cc2)c(=O)o1	-9	-10	5	-18	27*
COC(=O)Cc1ccc(NC(=S)NCc2ccccc2Cl)cc1	5	-2	-1	1	28*
CCOC(=O)N1CCN(CC(=O)Nc2c(C(=O)OC)[nH]c3ccccc23)CC1	0	3	-2	1	3
O=C(N/N=C/c1sc(N2CCOCC2)nc1-c1ccccc1)c1ccccc1O	51*	15	-3	-3	14
